# Assay outcomes (PubChem)
# SW480 rerep: induces DNA re-replication in SW480 colon adenocarcinoma cells; SW480 DNA re-replication, Hoechst DNA content imaging, 48 h; Potency, µM (series often up to 46.1 µM), inactives show at the highest dose re-replication activation, most hits filed as activators; hit rate 1.8% among 340,000; AID 624297; further: % of control where 0% means no effect; nearly all actives have a fitted effect of over 55% in size
#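 250 cells/well; 23 nL cpd via pin tool; 48 hr, 37 C, 5% CO2; Hoechst 40 min; imager read of total nuclear intensity, ex 405/em 500-530 nm.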
# Integrin act MD: activates integrin-mediated alleviation for muscular dystrophy | alpha7betagal myoblasts, beta-gal FDG fluorescence, 48 h | Potency, µM (titrated, usually from 38.3 µM), for inactives: top-dose activation, most hits filed as activators | hit rate 0.064% among 350,000 | AID 624291;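 further: 100% = response of the positive control SU9516; nearly all actives have a fitted effect of over 60% in size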
#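 Alpha7betagal+/- myoblasts (passage 13) were plated 16-24 hr, then exposed to compounds (1:260 dilution of DMSO stock) for 48 hours at 37C. After MPER lysis, β-galactosidase reporter activity was read as FDG fluorescence (ex 480/em 540) after 30 minutes.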
# Mito fusion act: mitochondrial division inhibition or fusion activation; hit rate 0.23% among 320,000; S. cerevisiae fusion-defective mutant growth rescue, CellTiterGlo 48 h; Potency, µM (highest dose often 46.1 µM), without a hit: top-dose growth rescue (activation), hits mostly activators; further: % of control where 0% means no effect; nearly all actives have a fitted effect of over 45% in size
#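 Temperature-sensitive fusion-defective S. cerevisiae (e.g. fzo1-1, mgm1-5) were grown with compound in YPEG medium (3% ethanol, 3% glycerol) for 48 hours at 37C. Growth rescue was measured as viability by CellTiterGlo luminescence after 10 minutes at ambient.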
# AT treatment: potential ataxia-telangiectasia treatment. F2112 A-T fibroblasts, KAP-1 phosphorylation AlphaLISA; neocarzinostatin DNA damage 30 min before lysis. Potency, µM (top dose mostly 57.5 µM), inactives show at the highest dose activation, most hits filed as activators. hit rate 0.19% among 320,000. AID 485349; further: % of control where 0% means no effect; nearly all actives have a fitted effect of over 45% in size
#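 ATM-like activity read as KAP-1 phosphorylation via AlphaLISA donor/acceptor antibody pairs after lysis and 6 hr at 25C. Cells were ATM-null patient fibroblasts (F2112, hTERT), dosed 60 min, then exposed to the DSB inducer NCS for 30 min.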
# MCF10A rereplic: DNA re-replication induction in MCF 10a cells; MCF 10A DNA re-replication, Hoechst nuclear intensity, 48 h; hit rate 2.9% among 350,000; Potency, µM (top dose mostly 46.1 µM), for the others: top-dose activity, positive = re-replication, most hits filed as activators; further: % of control where 0% means no effect; nearly all actives have a fitted effect of over 50% in size
# Active calls of the source: *; ? = inconclusive; / = no result given; [ ] = remark or other dose. Most compounds without a hit are left out; they make up all but 4.2% or so of the library. The call rests on the fitted dose curve; in most records, active means well fitted activation curve with a large enough effect; inconclusive means small, poorly fitted or top-dose-only effect; inactive means no such curve, though single readings can be large or run the other way. Potency means the concentration at half of the fitted maximal effect.
SMILES,SW480 rerep,Integrin act MD,Mito fusion act,AT treatment,MCF10A rereplic
CCOC(=O)C(C#N)(Cc1ccc2ccccc2n1)Cc1ccc2ccccc2n1,6.6%,-40.2%,/,/,?
O=C(O)c1ccc(N/N=C/C2=Cc3ccccc3OC2)cc1,?,-3.2%,21.0%,-11.4%,14.6µM*
CCN(C[C@H]1N[C@@](CC)(C(=O)OC)[C@H]2C(=O)N(C)C(=O)[C@@H]12)C(=O)C1CCCCC1,?,19.8%,/,3.8%,0.4%
O=C(CS(=O)c1ccc(C(F)(F)F)cc1[N+](=O)[O-])Oc1ccccc1 (stereo not drawn),?,-50.4%,3.8%,/,7.31µM*
N#C/C(=C\c1ccc(Sc2nc3ccccc3[nH]2)o1)c1ccccc1,43.3%,-23.6%,?,/,?
COc1ccc(C(=O)N2CCCC2(C#N)c2ccccc2)cc1[N+](=O)[O-] (stereo not drawn),-1.4%,-2.9%,6.7%,?,0.7%
CC(C)n1cc(/C=C/c2cc[n+](C)cc2)c2ccccc21,18.4µM*,-85.5%,-2.7%,-5.6%,6.51µM*
O=C(Nc1ccccc1N1CCN(C(=O)c2ccccc2)CC1)c1ccc(Cl)cc1,?,0.0%,-5.0%,2.8%,3.7%
O=C(c1cnn2c(C(F)F)cc(-c3ccccc3)nc12)N1CCc2ccccc21,-1.5%,-10.0%,8.0%,0.2%,6.6%
COc1cc(C2CC(c3ccccc3)=NN2c2ccccc2)ccc1OCC(=O)O (stereo not drawn),16.4µM*,7.9%,-11.4%,?,4.11µM*
O=C(Cn1cc([N+](=O)[O-])cn1)Nc1ccccn1,34.8%,-10.6%,-1.1%,2.8%,-0.9%
COc1ccc2c(C)nc(Nc3nc(C)cc(C)n3)nc2c1,5.17µM*,-17.0%,-1.0%,-1.4%,23.9%
CCOC(=O)c1c(-c2ccc(OC)cc2)oc2ccc(O)cc12,0.8%,-10.6%,?,12.9%,?
CCOc1cc(/C=C2/C(=O)ON=C2C)ccc1OCc1ccccc1F,23.1µM*,-47.3%,-1.6%,7.9%,?
NC(=O)CSc1nc(C23CC4CC(CC(C4)C2)C3)nc2ccccc12,2.6%,-7.4%,19.9%,5.4%,?
CCN(Cc1ccccc1)C(=S)NC(=O)c1ccccc1Br,11.6µM*,?,1.6%,-4.7%,15.1%
COc1ccccc1S(=O)(=O)N(C)C[C@@H]1OCc2cn(nn2)CCCC(=O)N([C@@H](C)CO)C[C@H]1C,/,18.0%,/,/,/
COc1ccc(C(=O)C2CCCN(C(=O)C3CCOCC3)C2)c(C)c1 (stereo not drawn),5.6%,-9.8%,1.9%,-1.2%,15.7%
Cc1cc(S(=O)(=O)N2CCCCC2)ccc1OCC(=O)N1CCOCC1,-5.0%,7.6%,1.4%,23.2%,1.4%
COC(=O)c1c(-c2ccc(N(C)C)cc2)sc2ccc(OC)cc12,14.6µM*,0.0%,/,25.1µM*,?
C=C1CC(C(=O)N/N=C/c2ccc(O)cc2)C1,16.4µM*,13.3%,-23.4%,-0.8%,-4.2%
CCCn1c(SC(C)C(=O)NCC2CCCO2)nc2sc3c(c2c1=O)CCC3 (stereo not drawn),-4.1%,-11.0%,12.8%,7.3%,-1.2%
COc1ccc(C2CC(=O)C3=C(C2)Nc2ccccc2NC3c2coc3ccccc3c2=O)cc1OC (stereo not drawn),7.0%,27.1%,-15.2%,8.8%,2.7%
c1ccc2c(c1)[nH]c1ccccc12,-7.6%,8.6%,/,/,-8.4%
Cc1ccc(-n2cc(C(=O)c3ccc(N4CCN(C)CC4)cc3)nn2)cc1Cl,-45.6%,-21.0%,-0.7%,-2.6%,0.731µM*
COc1ccc(N(C(=O)C(C)C)S(=O)(=O)c2ccc3ccccc3c2)cc1,1.5%,10.5%,-10.5%,5.3%,-4.5%
CC(C)CN(CCNC(=O)CN1C(=O)COc2ccc(S(=O)(=O)N3CCC(C)CC3)cc21)CC(C)C,-11.3%,-30.2%,0.1%,3.0%,11.7%
CCCNC(=S)N1CCC(C(=O)c2ccc(Cl)cc2)CC1,7.31µM*,-29.0%,1.2%,12.3%,-0.2%
Cc1ccc(S(=O)(=O)NC2CCCCC2)cc1,-3.1%,/,-8.7%,-2.9%,-7.0%
